Where “and” joins values, the source holds several entries; their conditions need not be identical. Equal values may be shown once. Results filed as inconclusive are left out. A call without a number means that no potency is given here. Some compounds were tested as several samples or in several runs, with calls that do not always agree. Calls of active or inactive are those of the source. Unless noted, calls come from the whole dose curve; as a rule, active = well fitted curve in the direction sought with a large enough effect in the repeat runs; inconclusive = weak or mixed curves; inactive = no such curve, though single readings can be large; an effect the other way counts as inactive or inconclusive.
Columns and labels:
[1] = qHTS assay to identify small molecule agonists of the peroxisome proliferator-activated receptor delta (PPARd) signaling pathway - cell viability counter screen (AID 743211); note: nearly all actives have a fitted effect of over 55% in size; note: potency is the fitted concentration of half-maximal effect
Method in brief: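 Read-out: CellTiter-Glo luminescence, 30 min RT, measured in the same wells as the beta-lactamase reporter. Cells: GeneBLAzer PPAR delta UAS-bla HEK293H, 3000 cells/well, compound exposure 17 h at 37C.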

[2] = qHTS assay to identify small molecule antagonists of the peroxisome proliferator-activated receptor delta (PPARd) signaling pathway - cell viability counter screen (AID 743213); note: nearly all actives have a fitted effect of over 50% in size; note: potency is the fitted concentration of half-maximal effect
Method in brief: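 HEK293H PPARd UAS-bla cells, 5 h pre-incubation, compound + L165041 300 nM final, 17 h 37 C; B/G FRET substrate 2 h RT; then CellTiter-Glo 30 min RT, luminescence.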

[3] = qHTS assay to identify small molecule agonists of the farnesoid-X-receptor (FXR) signaling pathway - cell viability counter screen (AID 743218); note: nearly all actives have a fitted effect of over 45% in size; note: potency is the fitted concentration of half-maximal effect
Method in brief: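 Luminescence from CellTiter-Glo, read after 30 min at RT, reports viability of GeneBLAzer FXR-UAS-bla HEK 293T cells treated 16 h with compounds in the wells used for the beta-lactamase reporter.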

[4] = qHTS assay to identify small molecule antagonists of the farnesoid-X-receptor (FXR) signaling pathway - cell viability counter screen (AID 743221; active = well fitted cell-killing curve with a large enough effect in the repeat runs, not every such curve was filed as active; note: nearly all actives have a fitted effect of over 50% in size; note: potency is the fitted concentration of half-maximal effect)
Method in brief: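 HEK 293T FXR-bla cells, 5 h pre-incubation; compound + CDCA 50 uM final, 16 h, 37 C; beta-lactamase FRET read first, then CellTiter-Glo luminescence, 30 min RT.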

[5] = molecular target: Vitamin D3 receptor (Homo sapiens) (UniProt P11473); assay: qHTS assay to identify small molecule agonists of the vitamin D receptor (VDR) signaling pathway (AID 743222; calls by dose curve)
Method in brief: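 Beta-lactamase reporter readout (LiveBLAzer B/G FRET, 2 h RT) in VDR-bla cells after 16 h compound treatment at 37C, 5% CO2; cells pre-incubated 4 h before pin transfer of DMSO solutions.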

[6] = molecular target: Vitamin D3 receptor (Homo sapiens) (UniProt P11473); assay: qHTS assay to identify small molecule antagonists of the vitamin D receptor (VDR) signaling pathway (AID 743223; active = well fitted inhibition curve with a large enough effect in the signal ratio in the repeat runs, not every such curve was filed as active; the % refers to the signal ratio)
Method in brief: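 Beta-lactamase reporter read-out: FRET substrate fluorescence after 2 h at room temperature, following 16 h exposure of VDR-bla cells to test compound plus 3 nM (final) 1alpha,25-dihydroxyvitamin D3 agonist at 37C.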

[7] = molecular target: Peroxisome proliferator-activated receptor delta (Homo sapiens) (UniProt Q03181); assay: qHTS assay to identify small molecule antagonists of the peroxisome proliferator-activated receptor delta (PPARd) signaling pathway (AID 743215; active = well fitted inhibition curve with a large enough effect in the signal ratio in the repeat runs, not every such curve was filed as active; the % refers to the signal ratio;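 note: cells stimulated with agonist L165041 at 300 nM final during compound exposure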; note: potency is the fitted concentration of half-maximal effect)
Method in brief: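 HEK293H GeneBLAzer PPARd UAS-bla reporter cells; cpd + L165041 300 nM final, 17 h 37 C; LiveBLAzer B/G FRET substrate 2 h RT; fluorescence intensity read-out. Antagonist mode.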

[8] = molecular target: Bile acid receptor (Homo sapiens) (UniProt Q96RI1); assay: qHTS assay to identify small molecule antagonists of the farnesoid-X-receptor (FXR) signaling pathway (AID 743217; active = well fitted inhibition curve with a large enough effect in the signal ratio in the repeat runs, not every such curve was filed as active; the % refers to the signal ratio)
Method in brief: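 Read-out: beta-lactamase FRET fluorescence (LiveBLAzer B/G substrate, 2 h, room temperature) in GeneBLAzer FXR-UAS-bla HEK 293T cells. Compounds were co-dosed with 50 uM chenodeoxycholic acid (final) and incubated 16 h at 37 °C.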

[9] = molecular target: Bile acid receptor (Homo sapiens) (UniProt Q96RI1); assay: qHTS assay to identify small molecule agonists of the farnesoid-X-receptor (FXR) signaling pathway (AID 743220; active = well fitted activation curve with a large enough effect in the signal ratio in the repeat runs, not every such curve was filed as active; the % refers to the signal ratio)
Method in brief: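 FXR-UAS-bla HEK 293T cells carrying a UAS-driven beta-lactamase reporter were plated for 5 h at 37C/5% CO2, then exposed to DMSO-dissolved Tox21 10K compounds for 16 h at 37C. A LiveBLAzer B/G FRET substrate was loaded for 2 h at room temperature before fluorescence reading.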

Chain of Vitamin D3 receptor (Homo sapiens) (P11473 whole entry, looked up): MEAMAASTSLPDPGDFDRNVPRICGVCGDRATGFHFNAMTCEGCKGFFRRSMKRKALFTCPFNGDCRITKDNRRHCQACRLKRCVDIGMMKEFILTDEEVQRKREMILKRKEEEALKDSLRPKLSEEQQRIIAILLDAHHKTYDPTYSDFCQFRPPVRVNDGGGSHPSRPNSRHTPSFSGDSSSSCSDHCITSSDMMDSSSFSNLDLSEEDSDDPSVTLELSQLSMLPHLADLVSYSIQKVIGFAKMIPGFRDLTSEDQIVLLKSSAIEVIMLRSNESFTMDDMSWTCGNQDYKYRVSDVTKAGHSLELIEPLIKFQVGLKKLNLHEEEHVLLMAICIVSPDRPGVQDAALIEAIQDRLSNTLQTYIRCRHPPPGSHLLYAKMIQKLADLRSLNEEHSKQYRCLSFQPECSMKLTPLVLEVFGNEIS
Chain of Bile acid receptor (Homo sapiens) (Q96RI1 whole entry, looked up): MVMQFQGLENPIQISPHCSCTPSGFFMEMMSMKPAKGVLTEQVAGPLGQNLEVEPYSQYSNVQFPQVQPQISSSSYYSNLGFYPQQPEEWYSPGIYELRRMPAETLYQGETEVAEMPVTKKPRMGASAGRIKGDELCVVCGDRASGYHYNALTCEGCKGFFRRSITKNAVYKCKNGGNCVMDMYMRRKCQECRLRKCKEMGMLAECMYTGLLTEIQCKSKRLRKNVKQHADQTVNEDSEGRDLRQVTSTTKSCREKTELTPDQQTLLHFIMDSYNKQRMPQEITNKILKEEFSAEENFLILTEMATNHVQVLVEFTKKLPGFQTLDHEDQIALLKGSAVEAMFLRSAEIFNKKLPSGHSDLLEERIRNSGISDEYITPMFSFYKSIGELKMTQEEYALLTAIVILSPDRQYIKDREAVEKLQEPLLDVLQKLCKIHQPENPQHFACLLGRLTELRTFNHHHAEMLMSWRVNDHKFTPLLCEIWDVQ
Chain of Peroxisome proliferator-activated receptor delta (Homo sapiens) (Q03181 whole entry, looked up): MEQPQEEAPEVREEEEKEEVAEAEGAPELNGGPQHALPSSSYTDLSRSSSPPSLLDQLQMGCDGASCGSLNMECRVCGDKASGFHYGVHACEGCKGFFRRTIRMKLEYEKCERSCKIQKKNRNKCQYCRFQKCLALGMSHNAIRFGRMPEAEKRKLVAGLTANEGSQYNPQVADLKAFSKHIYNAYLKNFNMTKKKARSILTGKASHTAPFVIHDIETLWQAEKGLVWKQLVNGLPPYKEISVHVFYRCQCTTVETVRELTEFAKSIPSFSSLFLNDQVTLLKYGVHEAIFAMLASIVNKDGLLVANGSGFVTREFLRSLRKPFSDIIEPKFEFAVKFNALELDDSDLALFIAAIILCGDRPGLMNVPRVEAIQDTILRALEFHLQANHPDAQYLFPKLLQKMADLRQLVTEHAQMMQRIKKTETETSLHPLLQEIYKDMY

SMILES	Potency [1]	Potency [2]	Potency [3]	Potency [4]	Potency [5]	Potency [6]	Potency [7]	Potency [8]	Potency [9]
[Cl][Hg][c]1ccccc1	0.977 µM (active)	2.19 µM (active)	1.55 µM (active)	1.38 µM (active)	inactive	–	–	–	–
[F][Sn]([c]1ccccc1)([c]1ccccc1)[c]1ccccc1	0.871 µM (active)	0.977 µM (active)	0.977 µM (active)	1.55 µM (active)	inactive	–	–	–	–
N#CC(C#N)=NNc1cccc(Cl)c1	8.71 µM (active)	8.71 µM (active)	5.49 µM (active)	6.92 µM (active)	–	–	–	–	–
Nc1nc(N)nc(Cl)n1	inactive	inactive	inactive	inactive	–	–	–	–	–
CC(=O)[O-].CC(=O)[O-].[Co+2]	inactive	inactive	inactive	inactive	–	–	–	–	–
COc1ccc2c(c1OC)C(=O)O[C@@H]2[C@H]1c2cc3c(cc2CCN1C)OCO3	inactive	inactive	inactive	inactive	–	–	–	–	–
CC(=O)[O-].CC(=O)[O-].O.O.[Zn+2]	inactive	inactive	inactive	inactive	–	–	–	–	–
C#CC1(O)CCCCC1	inactive	inactive	inactive	inactive	–	–	–	–	–
BrCCCBr	inactive	inactive	inactive	inactive	inactive	inactive	–	–	–
Cc1ccc2cc3c(ccc4ccccc43)c3c2c1CC3	inactive	inactive	inactive	inactive	inactive	inactive	–	–	–
[Cl-].[Cl-].[Cl-].[Yb+3]	inactive	inactive	inactive	inactive	–	–	–	–	–
O=[N+]([O-])c1ccccc1-c1ccccc1	inactive	inactive	inactive	inactive	–	–	–	–	–
CN/C(=N\[N+](=O)[O-])NCc1cnc(Cl)s1	inactive	inactive	inactive	inactive	inactive	inactive	–	–	–
CC(=O)[O][Pb]([c]1ccccc1)([c]1ccccc1)[c]1ccccc1	1.23 µM (active)	1.23 µM (active)	0.549 µM (active)	1.1 µM (active)	–	–	–	–	–
O=S1OCC2C(CO1)C1(Cl)C(Cl)=C(Cl)C2(Cl)C1(Cl)Cl (stereo not given)	24.5 µM (active)	54.9 µM (active)	38.9 µM (active)	–	inactive	–	–	–	–
CC(=O)[O][Sn]([c]1ccccc1)([c]1ccccc1)[c]1ccccc1	0.0977 µM (active)	0.275 µM (active)	0.0977 µM (active)	0.138 µM (active)	–	–	–	–	–
CCCCn1cc[n+](C)c1.[Cl][Fe-]([Cl])([Cl])[Cl]	inactive	inactive	inactive	inactive	–	–	–	–	–
O=[N+]([O-])c1cc(C(F)(F)F)c(Cl)c([N+](=O)[O-])c1Nc1ncc(C(F)(F)F)cc1Cl	8.71 µM (active)	6.16 µM (active)	15.5 µM (active)	21.9 µM (active)	–	–	–	–	–
O=[N+]([O-])c1ccc(Cl)c(Cl)c1Cl	inactive	inactive	inactive	inactive	inactive	–	–	–	–
O.O.O.O.O.O.O=S(=O)([O-])[O-].[Ni+2]	inactive	inactive	inactive	inactive	–	–	–	–	–
CC(Cc1ccc(OCC(=O)O)cc1)NCC(O)c1csc(C(F)(F)F)n1 (stereo not given)	inactive	inactive	inactive	inactive	inactive	inactive	–	–	–
CC[C@H](C)[C@H]1O[C@]2(C=C[C@@H]1C)C[C@@H]1C[C@@H](C/C=C(\C)[C@@H](O[C@H]3C[C@H](OC)[C@@H](O[C@H]4C[C@H](OC)[C@@H](NC)[C@H](C)O4)[C@H](C)O3)[C@@H](C)/C=C/C=C3\CO[C@@H]4[C@H](O)C(C)=C[C@@H](C(=O)O1)[C@]34O)O2	3.09 µM (active)	3.89 µM (active)	5.49 µM (active)	8.71 µM (active)	–	–	–	–	–
CCC[CH2][Sn]([CH2]CCC)([CH2]CCC)[O][Sn]([CH2]CCC)([CH2]CCC)[CH2]CCC	0.676 µM (active)	0.759 µM (active)	0.479 µM (active)	1.2 µM (active)	–	–	–	–	–
CN(C)CCc1c[nH]c2ccccc12	inactive	inactive	inactive	inactive	–	inactive	–	–	–
CCCCN(CCCC)C(=S)S	inactive	inactive	inactive	inactive	inactive	–	–	–	–
CN(C)C(=S)SSC(=S)N(C)C	76.5 nM (active) and 38.9 nM (active) and 188 nM (active)	108 nM (active) and 30.9 nM (active) and 298 nM (active)	121 nM (active) and 30.9 nM (active) and 841 nM (active)	121 nM (active) and 43.6 nM (active) and 237 nM (active)	inactive	–	–	–	–
COP(=O)(OC)Oc1ccc([N+](=O)[O-])cc1	inactive	inactive	inactive	inactive	inactive	–	–	–	–
C=C(C)C(=O)[O][Sn]([CH2]CCC)([CH2]CCC)[CH2]CCC	0.871 µM (active)	1.55 µM (active)	0.616 µM (active)	0.977 µM (active)	inactive	–	–	–	–

SMILES	Potency [1]	Potency [2]	Potency [3]	Potency [4]	Potency [5]	Potency [6]	Potency [7]	Potency [8]	Potency [9]
CCCCn1cc[n+](C)c1 (tested in a mixture with another compound)	inactive	inactive	inactive	inactive	–	–	–	–	–
CN1C(=O)[C@@H](NC(=O)c2cc3ccccc3[nH]2)N=C(c2ccccc2)c2ccccc21	inactive	inactive	inactive	inactive	inactive	inactive	–	–	–
CC(O)C(=O)[O][Hg][c]1ccccc1 (stereo not given)	1.38 µM (active)	1.95 µM (active)	1.23 µM (active)	2.75 µM (active)	inactive	–	–	–	–
CCN(CC)C(=S)S	13.9 µM (active) and 3.87 µM (active) and 4.9 µM (active)	inactive and 6.13 µM (active) and 3.47 µM (active)	12.4 µM (active)	22.1 µM (active) and 4.87 µM (active) and 7.76 µM (active)	inactive	–	–	–	–
CC(=O)O.CC(=O)O.CC(=O)O.CC(=O)O.CC(=O)O.CC(=O)O.CC(=O)O.O.O.[Cr].[Cr].[Cr]	inactive	inactive	inactive	inactive	–	–	–	–	–
CCCCN(CCCC)C(=S)[S-].CCCCN(CCCC)C(=S)[S-].[Ni+2]	inactive	inactive	inactive	inactive	inactive	inactive	–	–	–
C=CC(=O)[O][Sn]([CH2]CCC)([CH2]CCC)[CH2]CCC	1.95 µM (active)	3.47 µM (active)	1.1 µM (active)	3.89 µM (active)	inactive	–	–	–	–
CCC[CH2][Sn]([CH2]CCC)([CH2]CCC)[CH2]CCC	43.6 µM (active)	–	49 µM (active)	–	–	–	15.5 µM (active)	–	–
O=P(Cl)(Cl)Cl	inactive	–	inactive	inactive	–	–	inactive	–	–
O=C(O)CCCCCCNC1c2ccccc2CCc2ccccc21	inactive	–	inactive	inactive	inactive	inactive	–	inactive	inactive
Oc1ccc([C@H]2CNCc3c2ccc(O)c3O)cc1O	inactive	–	inactive	inactive	inactive	inactive	–	inactive	inactive
CC1CCCC1	inactive	–	inactive	inactive	inactive	inactive	–	–	–
C=CCBr	inactive	–	inactive	inactive	inactive	–	–	inactive	inactive
c1ccc2c(c1)cc1ccc3cccc4ccc2c1c34	inactive	–	inactive	inactive	–	–	–	–	–
O=S(=O)(O)F	inactive	inactive	–	inactive	inactive	inactive	–	–	inactive
OCC(Br)CBr (stereo not given)	inactive	–	inactive	inactive	inactive	inactive	–	inactive	inactive
Brc1cccc(-c2ccccc2)c1	inactive	–	inactive	inactive	inactive	inactive	–	inactive	inactive
CCCC[N+]1(C)CCCC1 (tested in a mixture with another compound)	inactive	–	inactive	inactive	–	–	–	–	–
O=[N+]([O-])c1cccc2cccc([N+](=O)[O-])c12	inactive	–	inactive	inactive	inactive	inactive	–	inactive	inactive
CSC1=N[C@@](C)(c2ccccc2)C(=O)N1Nc1ccccc1	inactive	inactive	–	inactive	inactive	inactive	–	–	inactive
COP(=S)(OC)Oc1nc(Cl)c(Cl)cc1Cl	inactive	–	inactive	inactive	–	–	–	inactive	inactive
O=c1c2ccccc2c(=O)c2c1cc(Cl)c1[nH]c3c([nH]c12)c(Cl)cc1c(=O)c2ccccc2c(=O)c13	inactive	–	inactive	inactive	inactive	inactive	–	inactive	inactive
Fc1ccc(C(OCCN2CCN(CCCc3ccccc3)CC2)c2ccc(F)cc2)cc1	16.8 µM (active)	–	–	–	–	–	29.8 µM (active)	–	–
C[C@]12CC[C@H]3[C@@H](CCC4=CC(=O)CC[C@@H]43)[C@@H]1CC[C@@H]2OC(=O)CCc1ccco1	26.6 µM (active)	29.8 µM (active)	21.1 µM (active)	–	inactive	–	–	–	–
CCCCCCC[CH2][Sn]([Cl])([Cl])[CH2]CCCCCCC	24.5 µM (active)	–	11 µM (active)	54.9 µM (active)	–	–	–	–	inactive
O=[N+]([O-])[O-].[Tl+]	inactive	–	inactive	inactive	–	–	–	–	–
CCCCc1ccccc1	inactive	–	inactive	inactive	–	inactive	inactive	–	inactive

Source: PubChem BioAssay (Tox21)
